GDH-TPI inh: GDH-TPI coupling enzyme inhibitors, primary screen, artefact control for M. tuberculosis FBA inhibitor project, biochemical, absorbance, full deck; GDH-TPI coupled enzyme counterscreen, NADH absorbance; inhibition, % at 4.8 µM; actives 1.2% (n = 360,000); in the data active = inhibition above about 30%;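 note: 0% = DMSO wells and 100% = wells lacking the enzyme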
Vc quorum ag: inducers of Vibrio cholerae quorum light production without autoinducers, primary screen, BH1578 luxS cqsA deficient, single point; V. cholerae BH1578 lux reporter, luminescence, 6 h; activation, % at 18.7 µM; actives 0.16% (n = 350,000); AID 588436, 2011; in the data active = activation mostly above about 9.7%, no sharp cut-off
PrPC surface inh: inhibitors of human cell surface prion protein PrPC, primary screen, cell-based, TR-FRET | Major prion protein (Homo sapiens), P04156 | actives 0.43% (n = 370,000) | TR-FRET read-out | AID 720596, 2013 | inhibition, % at 13.8 µM; in the data active = inhibition above about 24%; note: 0% = median of the test wells and 100% = reference compound wells
FBA Mtb inh: Mtb FBA enzyme inhibitors, primary screen, biochemical, fluorescence, strain H37Rv | inhibition, % at 1 µM | AID 588726, 2011 | actives 2.3% (n = 360,000) | purified M. tuberculosis FBA, fluorescence read-out; in the data active = inhibition above about 27%;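 note: 0% = vehicle and 100% = reference inhibitor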
Target sequence (P9WQA3 whole entry, looked up): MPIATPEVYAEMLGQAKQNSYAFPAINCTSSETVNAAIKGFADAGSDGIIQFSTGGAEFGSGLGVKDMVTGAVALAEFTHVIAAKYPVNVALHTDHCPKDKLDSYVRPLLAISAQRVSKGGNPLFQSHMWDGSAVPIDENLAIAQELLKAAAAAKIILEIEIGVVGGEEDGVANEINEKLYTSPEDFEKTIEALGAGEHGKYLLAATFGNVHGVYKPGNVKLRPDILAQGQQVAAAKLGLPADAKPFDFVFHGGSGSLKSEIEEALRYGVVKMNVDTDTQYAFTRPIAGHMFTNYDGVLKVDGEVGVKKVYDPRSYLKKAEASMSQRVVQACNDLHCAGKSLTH
3CLpro inhibitor: SARS-CoV 3CLpro protease inhibitors, primary screen, biochemical, quenched FRET. Replicase polyprotein 1ab (Severe acute respiratory syndrome coronavirus), P0C6X7. recombinant SARS-CoV 3CLpro, quenched FRET peptide cleavage. inhibition, % at 6 µM. actives 0.14% (n = 290,000). AID 1706, 2009; in the data active = inhibition above about 12%
* = called active by the depositor. Hits are enriched below; roughly 3.9% of the tested compounds scored in any of these assays.

OCc1ccc(-c2cccc3nccn23)cc1 was read as GDH-TPI inh 13, Vc quorum ag -1, PrPC surface inh 0 and FBA Mtb inh active.
For Cc1ccc(S(=O)(=O)Nc2nc3ccccc3nc2NCC2CCCO2)cc1C (stereo not drawn) the results were GDH-TPI inh 33*, Vc quorum ag -1, PrPC surface inh -2, FBA Mtb inh 19 and 3CLpro inhibitor 7.
CCOC(=O)c1sc(NC(=O)CSc2n[nH]c(-c3ccccc3)n2)c(C#N)c1C was read as GDH-TPI inh 33*, Vc quorum ag -1, PrPC surface inh 2, FBA Mtb inh 7 and 3CLpro inhibitor -1.
N#Cc1nc(-c2ccc(OCc3ccccc3)cc2)oc1NCc1cccnc1 was read as GDH-TPI inh 8, Vc quorum ag inactive, PrPC surface inh 5, FBA Mtb inh 7 and 3CLpro inhibitor 10.
Cc1ccccc1CN(C)C(=O)c1ccc2ccccc2n1 was read as GDH-TPI inh -2, Vc quorum ag -1, PrPC surface inh 6, FBA Mtb inh 1 and 3CLpro inhibitor 1.
Screening CC(C)CCNC(=O)c1c(N)n(Cc2ccc3c(c2)OCO3)c2nc3ccccc3nc12 returned GDH-TPI inh 1, Vc quorum ag -1, PrPC surface inh 8, FBA Mtb inh 3 and 3CLpro inhibitor -1.
Screening CCCc1cc(=O)oc2cc(OC(C)C(=O)NCCCn3ccnc3)ccc12 (stereo not drawn) returned GDH-TPI inh 1, Vc quorum ag 0, PrPC surface inh 1, FBA Mtb inh 12 and 3CLpro inhibitor -6.
`Nc1nc(-c2cc(O)ccc2[N+](=O)[O-])cc(-c2ccccc2)c1[N+](=O)[O-]` gave GDH-TPI inh 33*, Vc quorum ag inactive, PrPC surface inh -19, FBA Mtb inh 3 and 3CLpro inhibitor -3.
Cc1ccc(-c2cc(C(=O)Nc3cc(C)on3)c3ccccc3n2)cc1 was read as GDH-TPI inh 16, Vc quorum ag 0, PrPC surface inh -3, FBA Mtb inh 11 and 3CLpro inhibitor 2.
`COC(=O)C1=C(C)N(Cc2cccc(C(F)(F)F)c2)C(=NCC2CC2)NC1c1ccc(F)cc1` (stereo not drawn) gave PrPC surface inh -21.
`CCc1ccc(C2C(C#N)=C(N)SC(N)=C2C#N)cc1` gave GDH-TPI inh 31*, Vc quorum ag inactive, PrPC surface inh 6, FBA Mtb inh 7 and 3CLpro inhibitor 3.
Cc1csc2ncc(C(=O)Nc3ccccc3Cl)c(=O)n12 was read as GDH-TPI inh 4, Vc quorum ag 0, PrPC surface inh 2, FBA Mtb inh 2 and 3CLpro inhibitor -1.
For COc1ccc(-c2cc(-c3ccccc3)nc3ncnn23)cc1 the results were GDH-TPI inh 25, Vc quorum ag 0, PrPC surface inh -8, FBA Mtb inh active and 3CLpro inhibitor 8.
Screening O=S(=O)(Nc1nc2ccccc2nc1NCC1CCCO1)c1cccs1 (stereo not drawn) returned GDH-TPI inh 27, Vc quorum ag 8, PrPC surface inh 4, FBA Mtb inh 5 and 3CLpro inhibitor 0.
Screening Cc1cccc(-c2cc(C(=O)NCc3ccccn3)c3ccccc3n2)c1 returned GDH-TPI inh 8, Vc quorum ag 0, PrPC surface inh -7, FBA Mtb inh 14 and 3CLpro inhibitor 3.
`Cc1ccc(Sc2ccc(NC(=O)CCN3C(=O)NC4(CCCC4)C3=O)cc2)c(C)c1` gave GDH-TPI inh -4, Vc quorum ag inactive, PrPC surface inh 3 and FBA Mtb inh -2.
For Cc1ccc2nc(-c3ccc4c(c3)NC(=O)CO4)cn2c1 the results were GDH-TPI inh 15, Vc quorum ag inactive, PrPC surface inh 3, FBA Mtb inh 14 and 3CLpro inhibitor -1.
`CN1Cc2nnn(CC3CCCCC3)c2-c2ccccc2S1(=O)=O` gave PrPC surface inh 3.
For Cc1nc2ccc(NC(=O)c3ccco3)cc2nc1C the results were GDH-TPI inh 2, Vc quorum ag inactive, PrPC surface inh 1, FBA Mtb inh 6 and 3CLpro inhibitor -3.
For Cc1ccc(NC(=O)Cn2c([N+](=O)[O-])cnc2C)cc1Cl the results were GDH-TPI inh 3, Vc quorum ag -1, PrPC surface inh -4, FBA Mtb inh 5 and 3CLpro inhibitor 3.
`CCOC(=O)c1sc(NC(=O)CSc2nc(C)cc(C)n2)c(C#N)c1C` gave GDH-TPI inh 32*, Vc quorum ag 0, PrPC surface inh -2, FBA Mtb inh 7 and 3CLpro inhibitor 2.
`O=c1c2c(nc3c(-c4cccc5ccccc45)c[nH]n13)CCC2` gave GDH-TPI inh 5, Vc quorum ag inactive, PrPC surface inh -1, FBA Mtb inh 129* and 3CLpro inhibitor -4.
For Cc1ccsc1/C=C/c1ccc2cccc(O)c2n1 the results were GDH-TPI inh 8, PrPC surface inh -20, FBA Mtb inh -2 and 3CLpro inhibitor -2.
CC(C)(C)OC(=O)COc1ccc(/C=N/NC(=O)CN2CCCCC2)cc1 was read as GDH-TPI inh -1, Vc quorum ag inactive, PrPC surface inh 7, FBA Mtb inh 2 and 3CLpro inhibitor 2.
`Cc1nc(NS(=O)(=O)c2ccccc2)sc1C(=O)NNS(=O)(=O)c1ccccc1` gave GDH-TPI inh 4, Vc quorum ag 0, PrPC surface inh -3, FBA Mtb inh 2 and 3CLpro inhibitor 1.
For Cc1cccn2c(=O)c3cc(C(=O)NCCN4CCOCC4)c(=N)n(CCCN4CCOCC4)c3nc12 the results were GDH-TPI inh 7, Vc quorum ag 0, PrPC surface inh -37, FBA Mtb inh 114* and 3CLpro inhibitor -6.
O=C(/C=C\Nc1ccc(Br)cc1)c1cccnc1 was read as GDH-TPI inh 35*, Vc quorum ag 0, PrPC surface inh 1, FBA Mtb inh -6 and 3CLpro inhibitor -2.
For CC1(C)Cc2c(sc(/N=C/N3CCCCC3)c2C#N)C(C)(C)N1 the results were GDH-TPI inh 31*, Vc quorum ag inactive, PrPC surface inh -3, FBA Mtb inh -6 and 3CLpro inhibitor -5.
`CCC1S/C(=N/N=C/c2ccco2)N(Cc2ccc(F)cc2)C1=O` (stereo not drawn) gave GDH-TPI inh 34*, Vc quorum ag inactive, PrPC surface inh -2, FBA Mtb inh -1 and 3CLpro inhibitor -2.
`CC(=O)N=Cc1c(C)c(C#N)c(=O)n(C)c1O` gave GDH-TPI inh 12, Vc quorum ag 0, PrPC surface inh -9, FBA Mtb inh -3 and 3CLpro inhibitor -2.
For CCc1n[nH]c(=S)n1/N=C/c1ccc(N(CC)CC)cc1 the results were GDH-TPI inh 48*, Vc quorum ag -3, PrPC surface inh 0, FBA Mtb inh -5 and 3CLpro inhibitor 3.
`CCOC(=O)c1[nH]c2ccc(OC)cc2c1NC(=O)NC(C)C` gave GDH-TPI inh 2, Vc quorum ag -5, PrPC surface inh -2, FBA Mtb inh 35* and 3CLpro inhibitor -1.

Source: PubChem BioAssay
